# The supplement of paper PMC6135742
# Where “and” joins values, the source holds several entries; their conditions need not be identical. Equal entries are not always repeated. Structures can show the parent of a compound that is named as a salt. ± gives the standard deviation of the averaged measurements. The full ranking holds about 2,600 compounds; the median of “total cell number (DAPI+ nuclei) relative to DMSO vehicle control” is about -1.4, and the lowest 2% start at about -23. What follows is part of a selection rich in the lowest values, with near analogues and random picks from the rest.
# Tested on: jimpy (Plp1 jimpy) mouse iPSC-derived oligodendrocyte progenitor cells
# Assay: total cell number (DAPI+ nuclei) relative to DMSO vehicle control (SDs above negative control mean); higher = more surviving cells
# Conditions: 10 µM; 3 days
row,Structure (SMILES),total cell number
1,C[N+](C)(C)CC(O)CC(=O)[O-] (racemic) [DL-Carnitine HCl],2.24
2,"CC(=O)C(C)=O [2,3-Butanedione]",-1.17
3,CC[C@H]1OC(=O)C[C@@H](O)[C@H](C)[C@@H](O[C@@H]2O[C@H](C)[C@@H](O)[C@H](N(C)C)[C@H]2O)[C@@H](CCN2C[C@H](C)C[C@H](C)C2)C[C@@H](C)C(=O)/C=C/C(C)=C/[C@@H]1CO[C@@H]1O[C@H](C)[C@@H](O)[C@@H](OC)[C@H]1OC [Tilmicosin],-3.95
4,COC1=CC(c2cc3ccccc3[nH]2)=N/C1=C\c1[nH]c(C)cc1C [Obatoclax Mesylate (GX15-070)],-27.6
5,Cc1cc(C)c(/C=C2\C(=O)Nc3ccccc32)[nH]1 [Semaxanib (SU5416)],-1.49
6,Cc1cc(C)c(/C=C2\C(=O)Nc3ccccc32)[nH]1,-3.96
7,C[C@H](NC(=O)Cc1cc(F)cc(F)c1)C(=O)N[C@@H]1C(=O)N(C)c2ccccc2-c2ccccc21,-6.63
8,NS(=O)(=O)c1nn2cc(-c3ccccc3)nc2s1,-5.78
9,CCCCCCCC/C=C\CCCCCCCC(=O)NCc1ccc(O)c(OC)c1 [Olvanil],-4.4
10,C[C@@H](N)[C@H]1CC[C@H](C(=O)Nc2ccncc2)CC1,-1.42 and -2.14
11,O=C(Nc1ccc2[nH]ncc2c1)C1CCC1 [Rhodblock 6],-2.58
12,Cc1cc(Nc2cc(N3CCN(C)CC3)nc(/C=C/c3ccccc3)n2)n[nH]1,-26.3
13,"Cc1cc(Nc2cc(N3CCN(C)CC3)nc(Sc3ccc(NC(=O)C4CC4)cc3)n2)n[nH]1 [VX-680 (Tozasertib, MK-0457)]",-24
14,Fc1ccc(C(OCCCc2cnc[nH]2)c2ccc(F)cc2)cc1,-1.91
15,CC(C)NCC(O)c1ccc(NS(C)(=O)=O)cc1 (racemic) [(±)-Sotalol hydrochloride],-1.64
16,COCCNC(=O)COc1ccc(OCCNC[C@H](O)COc2ccccc2)cc1 [ZD 7114 hydrochloride],-0.987
17,CCCC(=O)O[C@]1(C(=O)COC(C)=O)CC[C@H]2[C@@H]3C[C@H](F)C4=CC(=O)C=C[C@]4(C)[C@@]3(F)[C@@H](O)C[C@@]21C [Difluprednate],4.34
18,COc1cc(N2CCN(C)CC2)ccc1Nc1nccc(-c2cn(C)c3cnccc23)n1,-15.9
19,"O=C(O)Cc1ccc(O)c(O)c1 [3,4-Dihydroxyphenylacetic acid]",-1.97
20,Nc1nc(Cl)nc2c1ncn2[C@H]1C[C@H](O)[C@@H](CO)O1 [Cladribine],-22.8
21,Nc1nc(Cl)nc2c1ncn2[C@@H]1O[C@H](CO)[C@@H](O)[C@@H]1F [Clofarabine],-21.2
22,Nc1nc(Cl)nc2c1ncn2[C@@H]1O[C@H](CO)[C@@H](O)[C@H]1O [2-Chloroadenosine],-3.18
23,c1cnc2cc3c(cc2n1)[C@@H]1CNC[C@H]3C1 [Varenicline Tartrate],1.55

row,Structure (SMILES),total cell number
1,c1cnc2cc3c(cc2n1)[C@@H]1CNC[C@H]3C1 [Varenicline tartrate],-2.7
2,O=C(O)C1(C(=O)O)CCC1.[NH2-].[NH2-].[Pt+2] [Carboplatin],-4.56 ± 1.4
3,CSc1nc(N)c2ncn([C@@H]3O[C@H](COP(=O)(O)OP(=O)(O)OP(=O)(O)O)[C@H](O)C3O)c2n1 (stereo not given in full) [2-Methylthioadenosine triphosphate tetrasodium],1.81
4,Nc1ncnc2c1c(-c1cccc(OCc3ccccc3)c1)cn2C1CC(CN2CCCC2)C1 (stereo not given),-25.8
5,Nc1ncnc2c1c(-c1ccc(Oc3ccccc3)cc1)cn2C1CCCC1,-5.56
6,C=CC(=O)N1CCC[C@@H](n2nc(-c3ccc(Oc4ccccc4)cc3)c3c(N)ncnc32)C1,-8.95
7,O=C(Nc1ccccc1C(=O)NC1CCCCNC1=O)c1cc2ccccc2s1 (stereo not given),-0.315
8,COC(=O)N[C@H](C(=O)N1CCC[C@H]1c1ncc(-c2ccc(-c3ccc(-c4cnc([C@@H]5CCCN5C(=O)[C@@H](NC(=O)OC)C(C)C)[nH]4)cc3)cc2)[nH]1)C(C)C,-5.73
9,COc1cccc2c1[C@@H]1CN(CCCCn3c(=O)[nH]c4c(sc5ncc(-c6ccccc6)nc54)c3=O)C[C@@H]1CO2 [Fiduxosin hydrochloride],-6.17
10,Cc1nc(C(=O)NCC(=O)O)c(O)c2ccc(Oc3ccccc3)cc12,3.22
11,CC(C)c1cc(C(=O)N2Cc3ccc(CN4CCN(C)CC4)cc3C2)c(O)cc1O,-25.7
12,C[C@@H](Oc1cc(-n2cnc3ccc(CN4CCN(C)CC4)cc32)sc1C(N)=O)c1ccccc1C(F)(F)F,-14.7
13,"Nc1ncnc2c1ncn2[C@@H]1O[C@H](COP(=O)(O)OP(=O)(O)OP(=O)(O)OP(=O)(O)OC[C@@H]2O[C@H](n3cnc4c(N)ncnc43)C(O)[C@@H]2O)[C@H](O)C1O (stereo not given in full) [P1,P4-Di(adenosine-5')tetraphosphate triammonium]",-0.947
14,Nc1c(S(=O)(=O)O)cc(Nc2ccc(Nc3nc(Cl)nc(Nc4cccc(S(=O)(=O)O)c4)n3)c(S(=O)(=O)O)c2)c2c1C(=O)c1ccccc1C2=O [Reactive Blue 2],-0.98
15,C[C@@H]1O[C@@H](O[C@H]2[C@H](Oc3cc(O)c(C(=O)CCc4ccc(O)cc4)c(O)c3)O[C@H](CO)[C@@H](O)[C@@H]2O)[C@H](O)[C@H](O)[C@H]1O [Naringin Dihydrochalcone],-0.984
16,Cc1nc2c([nH]1)c(=O)n(C)c(=O)n2Cc1ccco1 [Furafylline],-0.322
17,O=C(NCCCNc1nc(Nc2cccc(NC(=O)N3CCCC3)c2)ncc1I)c1cccs1,-23.5
18,C=CC(=O)Nc1cccc(Nc2nc(Nc3ccc(OCCOC)cc3)ncc2F)c1,-15.3
19,O=C(Nc1cccc(Nc2ncc(Br)c(NCCc3cnc[nH]3)n2)c1)N1CCCC1,-24.3
20,Cc1cnc(Nc2ccc(OCCN3CCCC3)cc2)nc1Nc1cccc(S(=O)(=O)NC(C)(C)C)c1,-12.3
21,NC[C@@H]1O[C@H](c2ccccc2)Cc2c1ccc(O)c2O,-2.54
22,CCCCCCCCCCCCc1ccc(S(=O)(=O)Nc2nncs2)cc1,1.21
